Source: PubChem
SMN2 splice up = enhancers of SMN2 splice variant expression | HEK293 SMN2-luciferase splicing reporter, luminescence, 30-36 h | hit rate 2.8% among 210,000 | AID 1458 | Potency, µM (titrated, usually from 46.1 µM), without a hit: top-dose activity change, positive = activation, actives largely listed as activators; also: % of control where 0% means no effect; nearly all actives have a fitted effect of over 55% in size
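qHTS luciferase splicing reporter: luminescence rises when SMN2 exon 7 is included in transfected HEK293 cells. Compound exposure lasted 30-36 h at 37C, with 4.5 mM final sodium butyrate as control, followed by a ONE-Glo read.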
FLuc modulator = firefly luciferase modulation, counter-screen for miR-21 project | P08659 | purified FLuc, Km substrates, luminescence inhibition | Potency, µM (series often up to 57.5 µM), for the others: at the highest dose activity change, negative = inhibition, actives largely listed as inhibitors | hit rate 6.9% among 360,000;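 also: plate controls were vehicle for no effect and reference inhibitor for full effect; nearly all actives have a fitted effect of over 55% in size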
Target sequence (P08659 whole entry, looked up): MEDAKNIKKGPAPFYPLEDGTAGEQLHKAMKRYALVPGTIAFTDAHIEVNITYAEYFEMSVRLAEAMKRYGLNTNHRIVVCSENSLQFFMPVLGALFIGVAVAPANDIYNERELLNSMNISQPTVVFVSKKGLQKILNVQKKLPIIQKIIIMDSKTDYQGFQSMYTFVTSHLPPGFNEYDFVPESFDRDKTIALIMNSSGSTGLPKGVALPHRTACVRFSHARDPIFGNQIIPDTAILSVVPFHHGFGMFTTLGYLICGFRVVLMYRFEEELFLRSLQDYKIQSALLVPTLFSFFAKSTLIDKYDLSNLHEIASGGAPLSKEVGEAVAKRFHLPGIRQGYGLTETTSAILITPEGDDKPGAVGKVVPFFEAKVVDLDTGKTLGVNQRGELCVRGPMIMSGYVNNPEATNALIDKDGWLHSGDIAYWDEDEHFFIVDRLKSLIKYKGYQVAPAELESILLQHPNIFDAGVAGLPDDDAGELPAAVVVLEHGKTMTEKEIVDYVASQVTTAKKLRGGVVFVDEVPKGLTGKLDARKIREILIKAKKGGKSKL
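Biochemical qHTS of compounds, final roughly 60 µM downward over six points, against 10 nM purified firefly luciferase using Km concentrations of substrates (10 uM D-luciferin, 10 uM ATP) in Tris acetate pH 7.5 buffer; luminescence output.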
ELG1 genotoxic = induces genotoxicity in HEK293T cells with luciferase-tagged ELG1; HEK293T ELG1-luciferase reporter, luminescence, 16 h; hit rate 1.3% among 330,000; Potency, µM (doses to about 46 µM), inactives show at the highest dose activity change, positive = activation, actives largely listed as activators; also: % of control where 0% means no effect; nearly all actives have a fitted effect of over 60% in size
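Cells (2,000/well) expressing the ELG1-luciferase fusion are dosed by pin tool and kept 16 hr at 37 °C, 5% CO2. Signal comes from ONE-Glo luciferase reagent after 30 min at room temperature.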
Rab9 promoter act = activators of Rab9 promoter; hit rate 2.8% among 320,000; Potency, µM (top dose mostly 9.22 µM), inactives show at the top dose activation, negative = inhibition, hits mostly activators; Huh7 Rab9 promoter-luciferase reporter, luminescence, 24 h; also: % of control where 0% means no effect; nearly all actives have a fitted effect of over 60% in size
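Cell-based reporter: Huh7 stable for Rab9 promoter-driven luciferase, plated in reduced-serum medium with 10% FBS at 1500 cells/well, compound-treated 24 h at 37 °C, luminescence read after 10 min reagent.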
NPC1 promoter act = activates the NPC1 promoter | Huh7 NPC1 promoter luciferase reporter, 24 h | Potency, µM (series often up to 9.22 µM), for inactives: at the highest dose activation, hits mostly activators | hit rate 2.4% among 320,000; also: % of control where 0% means no effect; nearly all actives have a fitted effect of over 60% in size
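Huh7 reporter cells (NPC1 promoter driving luciferase) are dosed with compound for 24 h at 37 °C, 5% CO2; luciferase detection reagent is then added and luminescence measured after 10 min at ambient temperature.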
Active calls of the source: *; ? = inconclusive; · = not tested or not shown; [ ] = remark or other dose. Most compounds without a hit are left out; they make up all but 7.4% or so of the library. Calls follow the shape of the dose curve; as a rule, active = well fitted curve in the direction sought with a large enough effect; inconclusive = small, poorly fitted or top-dose-only effect, or another doubt; inactive = no such curve, though single readings can be large; an effect the other way counts as inactive or inconclusive. Potency is read from the fitted curve at half-maximal effect.

SMILES	SMN2 splice up	FLuc modulator	ELG1 genotoxic	Rab9 promoter act	NPC1 promoter act
N=C1S/C(=C\c2cn[nH]c2-c2ccc(F)cc2)C(=O)N1c1ccccc1F	13µM*	?	10%	4µM*	3.2µM*
c1ccc2[nH]c(SCc3ccc(-c4nnco4)cc3)nc2c1	26%	11µM*	?	3.5µM*	?
COc1cc2c(cc1O)[C@@H](c1cc(O)c(O)c(OC)c1)[C@@](O)(C(=O)O)[C@@H](CO)[C@@H]2O	-6%[9.22 µM]	·	·	·	·
O=C(O)c1ccc(/C=N/Nc2ccc(Cl)nn2)cc1	·	-19%	0%	4%	6%
O=C(CSc1ccc(-c2nc3ccccc3[nH]2)cn1)Nc1ccc2c(c1)OCCO2	17%	?	10%	?	27%
CCc1nnc(NC(=O)c2ccc(COc3ccccc3)o2)s1	-2%	-13%	16%	3%	2%
COc1ccccc1N1CCN(/N=C/C=C\c2ccco2)CC1	13µM*	4.8µM*	?	2µM*	1.1µM*
CCc1cccc(NC(=O)C2Cc3ccccc3N2C(=O)c2ccccc2)c1 (stereo not given)	·	-4%	·	·	·
Cn1c(=O)cc(OCC(=O)NCCCN2CCN(Cc3ccccc3)CC2)c2ccccc21	?	2%	18µM*	0%	0%
Nc1[nH]c(=O)nc2c1ncn2[C@H]1O[C@@H](CO)[C@@H](O)[C@@H]1O	-2%[9.22 µM]	·	·	·	·
COCCn1c(C)cc(C(=O)CSc2nc3ccccc3c(=O)[nH]2)c1C	?	5.4µM*	?	1.6µM*	1.8µM*
CCOC(=O)c1nn(-c2ccc(C)cc2)cc1O	?	7.6µM*	3.2µM*	?	4.5µM*
COc1ccc(-c2cccc(NS(=O)(=O)c3cccc([N+](=O)[O-])c3)c2)nn1	·	-15%	-1%	-3%	0%
Nc1cc(N)nc(SCC(=O)Nc2ccc3c(c2)OCO3)n1	·	0%	-2%	11%	-1%
CC(C)CN1C(=O)c2ccc(C(=O)Nc3ccc(O)cc3C(=O)O)cc2C1=O	·	6µM*	-2%	12%	-3%
Fc1ccc(NCc2nnc3n2CCCCC3)cc1Cl	·	0%	·	·	·
CC(=O)c1ccc(NC(=O)c2onc(C)c2Cl)cc1	·	?	?	0.63µM*	1.4µM*
COc1ccccc1C(=O)Nc1ccccc1SC(=O)c1ccccc1OC	·	5.4µM*	12µM*	?	?
O=C(O)c1ccc(N=Nc2c(O)[nH]c3cc(Cl)ccc23)cc1	·	0.85µM*	9.2µM*	0.1µM*	0.32µM*
CC(C)(C)c1cc(NC(=O)Nc2ccccc2)no1	·	4.8µM*	?	1.3µM*	1.4µM*
Cc1cccc(CSCCNC(=O)C2CCN(S(=O)(=O)Cc3ccccc3)CC2)c1	·	-1%	·	·	·
CCCCN(Cc1cc2cc(C)ccc2[nH]c1=O)C(=O)c1cccc(Cl)c1	1%	0%	·	·	·
CCCN1C(=O)c2[nH]nc(-c3ccccc3O)c2C1c1ccc(OCc2ccccc2)c(OCC)c1 (stereo not given)	5%	0%	·	·	·
CC(C)c1noc(-c2ccccc2OCC(=O)Nc2cccc([N+](=O)[O-])c2)n1	·	-8%	·	·	·
O=C(Nc1nccs1)c1ccc(N2CCOCC2)c([N+](=O)[O-])c1	·	12µM*	?	2.2µM*	1.8µM*
SMILES	SMN2 splice up	FLuc modulator	ELG1 genotoxic	Rab9 promoter act	NPC1 promoter act
O=C1/C(=C/Nc2cccc([N+](=O)[O-])c2)CCc2ccccc21	11µM*	2.7µM*	?	2.5µM*	2.8µM*
O=C(NC(N1CCOCC1)C(Cl)(Cl)Cl)c1ccco1 (stereo not given)	·	8.5µM*	16µM*	?	?
CCSc1nnc(NC(=O)c2ccc3ccccc3n2)s1	14µM*	12µM*	?	?	?
CCOC(=O)c1c(C)nc(C)c(C(=O)OCC)c1-c1cccc(N)c1	22µM*	-2%	-8%	-1%	-10%
Cn1cccc1C(=O)OCC(=O)NCCCc1ccccc1	·	·	1%	·	·
O=C(CCCn1c(=O)c2sccc2n(Cc2ccc(Cl)cc2)c1=O)NCc1ccc2c(c1)OCO2	-3%	6%	·	·	·
O=C(CS(=O)(=O)Cc1ccccc1)Nc1nnc(C2CCCCC2)s1	-29%	-15%	-4%	4%	16%
CN1CCCC1CCNc1ccc2oc3ccccc3c(=O)c2c1 (stereo not given)	·	4.8µM*	?	-4%	17%
Cc1ccnc(NC(=S)NC(=O)c2cncc(Br)c2)c1	5%	?	?	?	?
